# Source: PubChem BioAssay (EPA / NIEHS)
# Records with an inconclusive call do not appear. Activity calls are given as the source filed them. Rule for the calls: active = hit-call score of the fitted dose curve at least 0.9, where 1 is the maximum; inconclusive = response in the unintended direction; inactive = score below 0.9.
# Read-out: Glyceraldehyde-3-phosphate dehydrogenase (Homo sapiens) (UniProt P04406)
# Assay: CLD_GAPDH_6hr: CellzDirect (CLD) Gene Expression Assay for Baseline Control (Glyceraldehyde 3-phosphate dehydrogenase) at 6 hours (AID 2283681);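 note: active means increased signal relative to DMSO vehicle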
# Protocol: CLD_6hr is a cell-based, multiplexed-readout assay that uses hepatocyte, a human liver primary cell, with measurements taken at 6 hours after chemical dosing in a 96-well plate.CLD_GAPDH_6hr is one of 16 assay component(s) measured or calculated from the CLD_6hr assay. It is designed to make measurements of mRNA induction, a form of inducible reporter, as detected with chemiluminescence signals by Quantitative Nuclease Protection Assay (qNPA) technology.Data from the assay component CLD_GAPDH_6hr was analyzed at the endpoint, CLD_GAPDH_6hr, in the positive analysis fitting direction relative to DMSO as the negative control and baseline of activity. Using a type of inducible reporter, gain-of-signal activity can be used to understand changes in the reporter gene as they relate to the gene GAPDH. Furthermore, this assay endpoint can be referred to as a secondary readout, because this assay has produced multiple assay endpoints where this one serves a background control function. To generalize the intended target to other relatable targets, this assay endpoint is annotated to the background measurement intended target family, where subfamily is baseline control.
# Human hepatocyte cultures were treated daily for two consecutive days with fresh dosing solutions containing appropriate concentrations of the 320 ToxCast chemicals (chemical identities were blinded to CellzDirect and other ToxCast collaborators), vehicle control (0.2% DMSO), and positive control inducers as summarized in Table 1. Due to the large number of treatment groups and chemicals examined, the ToxCast chemicals were divided into two groups (spanning two independent cultures of hepatocytes from separate donor preparations (Hu778: ToxCast plates 1 and 2; Hu776: ToxCast plates 3 and 4). Each preparation of human hepatocyte cultures was treated with respective vehicle control, medium only control, set of six positive controls/reference chemicals for the five hepatic receptor pathways, and a subset of eight of the ToxCast chemicals (indoxacarb, pyrithiobac-sodium, norflurazon, cyhalofop-butyl, methomyl, thiram, acetochlor, and propiconazole). These replicate data, coupled with internal replicates designed within the blinded ToxCast chemical library, provided additional data to evaluate interindividual differences between hepatocyte preparations and their potential impact on chemical profiles.Cell morphology and integrity were evaluated using phase-contrast microscopy as an indicator of hepatocyte cell health (Tyson & Green, 1987). Cultures for each treatment group (i.e., media, vehicle [0.2% DMSO], positive control inducers [multiple concentrations], and the ToxCast chemicals [multiple concentrations]) were observed and cell morphology was assessed relative to vehicle control cultures at each harvest time point (0, 6, 24, or 48 h). […] Images were evaluated at the conclusion of the study to assess changes in cell integrity and account for the effects of chemical exposure on uncharacteristic changes in concentration-dependent gene expression profiles. The results from these determinations of apparent cytotoxicity were annotated (yes/no) alongside the corresponding qNPA data for reference.At the conclusion of each treatment period, hepatocyte cultures (96-well) were washed with 1 volume of HBSS, lysed by addition of 25 ul ArrayPlate lysis buffer (HTG, Tucson, AZ), and 70 ul/well of Denaturation Oil, denatured by incubation at 95C for 10 min, and frozen at approximately -70C until analysis by nuclease protection assay (qNPA) (Roberts et al., 2007). For qNPA analysis, cell lysates were thawed at 50C for approximately 30 min, qNPA probes were added, and samples were incubated at 95C for 10 min to begin the detection process by denaturing the target RNA, dissociating the duplexes and secondary structure hybridization. At the conclusion of the hybridization period, S1 nuclease reagent was added to each sample to digest all nonprotected nucleotides at 50C for 60-90 min. […]
# Sequence of Glyceraldehyde-3-phosphate dehydrogenase (Homo sapiens) (P04406 whole entry, looked up): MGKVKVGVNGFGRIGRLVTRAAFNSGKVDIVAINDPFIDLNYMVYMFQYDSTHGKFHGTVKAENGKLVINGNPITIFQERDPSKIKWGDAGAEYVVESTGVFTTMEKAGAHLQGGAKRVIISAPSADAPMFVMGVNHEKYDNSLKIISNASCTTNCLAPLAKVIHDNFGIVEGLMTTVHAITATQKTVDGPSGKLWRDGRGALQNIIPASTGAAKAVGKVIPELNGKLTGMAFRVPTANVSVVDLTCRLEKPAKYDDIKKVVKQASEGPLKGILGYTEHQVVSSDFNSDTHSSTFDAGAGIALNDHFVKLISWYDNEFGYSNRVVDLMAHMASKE
row,Compound,outcome
1,CC(C)Oc1cccc(NC(=O)c2ccccc2C(F)(F)F)c1,inactive
2,O=c1n(Cl)c(=O)n(Cl)c(=O)n1Cl,inactive
3,O=P(O)(O)CCCl,inactive
4,CC(C)C1(C)N=C(c2ncccc2C(=O)O)NC1=O (stereo not given),inactive
5,CS(=O)(=O)c1ccc(C(=O)C2C(=O)CCCC2=O)c([N+](=O)[O-])c1,inactive
6,N#Cc1c(Cl)cccc1Cl,inactive
7,CCOP(=O)(OCC)Oc1nc(Cl)c(Cl)cc1Cl,inactive
8,N#CN=C1SCCN1Cc1ccc(Cl)nc1,inactive
9,CC1(C)CON(Cc2ccccc2Cl)C1=O,inactive
10,C=CCOC(=O)C(C)(C)OC(=O)c1cc(-n2c(=O)cc(C(F)(F)F)n(C)c2=O)ccc1Cl,inactive
11,CC(C)(C)C(=O)C(Oc1ccc(Cl)cc1)n1cncn1 (stereo not given),inactive
12,CO/N=C(/C1=NOCCO1)c1ccccc1Oc1ncnc(Oc2ccccc2Cl)c1F,inactive
13,C=C(C)CN(CC)c1c([N+](=O)[O-])cc(C(F)(F)F)cc1[N+](=O)[O-],inactive
14,Nc1c(Cl)c(F)nc(OCC(=O)O)c1Cl,inactive
15,CS(=O)(=O)c1cc(C(F)(F)F)ccc1C(=O)c1cnoc1C1CC1,inactive
16,CCOc1cc(C(C)(C)C)ccc1C1COC(c2c(F)cccc2F)=N1 (stereo not given),inactive
17,CC(C)N1C(=O)c2ccccc2NS1(=O)=O,inactive
18,COCc1cnc(C2=NC(C)(C(C)C)C(=O)N2)c(C(=O)O)c1 (stereo not given),inactive
19,Cc1cnc(C2=NC(C)(C(C)C)C(=O)N2)c(C(=O)O)c1 (stereo not given),inactive
20,CC(C)NC(=O)N1CC(=O)N(c2cc(Cl)cc(Cl)c2)C1=O,inactive

row,Compound,outcome
1,COP(=S)(OC)Oc1ccc([N+](=O)[O-])c(C)c1,inactive
2,CCNP(=S)(OC)O/C(C)=C/C(=O)OC(C)C (stereo not given),inactive
3,CCCC(=NOCC)C1=C(O)CC(CC(C)SCC)CC1=O (stereo not given),inactive
4,OC(c1ccc(Cl)cc1)(c1ccc(Cl)cc1)C(Cl)(Cl)Cl,inactive
5,CCOc1nc(C(Cl)(Cl)Cl)ns1,inactive
6,CCNC(=O)NC(=O)C(C#N)=NOC,inactive
7,CCCCOCN(C(=O)CCl)c1c(CC)cccc1CC,inactive
8,Clc1nc(Cl)nc(Nc2ccccc2Cl)n1,inactive
9,Nc1c(Cl)c(Cl)nc(C(=O)O)c1Cl,inactive
10,COP(=O)(OC)O/C(C)=C/C(=O)N(C)C,inactive
11,COC(=O)N(C(=O)N1CO[C@@]2(C(=O)OC)Cc3cc(Cl)ccc3C2=N1)c1ccc(OC(F)(F)F)cc1,inactive
12,COCC(C)N(C(=O)CCl)c1c(C)csc1C (stereo not given),inactive
13,O=C1C2CC=CCC2C(=O)N1SC(Cl)(Cl)Cl (stereo not given),inactive
14,COc1ccc(-c2ccccc2)cc1NNC(=O)OC(C)C,inactive
15,CN=C=S,inactive
16,COP(=S)(OC)SCn1nnc2ccccc2c1=O,inactive
17,O=C(O)c1c(Cl)ccc2cc(Cl)cnc12,inactive
18,Clc1cccc(C(Cl)(Cl)Cl)n1,inactive
19,Cc1ccc(N=CN(C)C=Nc2ccc(C)cc2C)c(C)c1,inactive
20,Cn1c(-c2ccccc2)cc(-c2ccccc2)[n+]1C,inactive
